# Measurements from PubChem BioAssay (NCATS).
# Inconclusive results are not listed. Activity calls are given as the source filed them. The call rests on the fitted dose curve; in most records, active means well fitted inhibition curve with a large enough effect; inconclusive means small, poorly fitted or top-dose-only effect; inactive means flat fitted curve, though single readings scatter.
# Assay: P-glycoprotein substrates identified in KB-8-5-11 adenocarcinoma cell line, qHTS therapeutic library screen (AID 1346987); further: nearly all actives have a fitted effect of over 65% in size
# Settings: KB-8-5-11 (P-gp overexpressing) viability, CellTiter-Glo, 72 h; series mostly up to 44.5 µM; activity change, negative = cytotoxicity: at the top concentration
# Summary of the method: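 Luminescence from CellTiter-Glo, read 5 min after addition, quantified survival of KB-8-5-11 (P-gp-overexpressing) cells exposed to compounds for 72 h. AC50 was derived from concentration-response curves.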
# On the % scale 0 is the no-effect control and ±100 the full control effect.
SMILES,"activity change, negative = cytotoxicity",outcome
C=C1CCC2C(C)(C(=O)OC)CCCC2(C)C1CCC1=CCOC1=O (centres undefined),1.08% (inactive),–
CCOC(=O)C1=C(N)Oc2ccc(Cl)cc2C1C(C#N)C(=O)OCC (centres undefined),-1.06% (inactive),–
OCC1=C[C@@H](O)[C@@H]2C=CO[C@@H](O[C@@H]3O[C@H](CO)[C@@H](O)[C@H](O)[C@H]3O)[C@H]12,8.53% (inactive),–
COc1ccccc1Oc1c(NS(=O)(=O)c2ccc(C)cn2)nc(-c2ccncc2)nc1OC,-15.4% (inactive),–
CSC(=O)OCC1=C[C@@H]2OC(=O)C3=CO[C@@H](O[C@@H]4O[C@H](CO)[C@@H](O)[C@H](O)[C@H]4O)[C@H]1[C@@H]32,5.33% [at 17.3 µM] (inactive),–
NC(N)=NCCC[C@H](NC(=O)c1sccc1NS(=O)(=O)c1cccc2nsnc12)C(=O)O,–,inactive
C/C(=C\C(=O)C[C@@]12C(=O)O[C@]3(C)CC[C@H]1C[C@H]23)C(N)=O,–,inactive
CCCCNc1nc(N)c2[nH]c(=O)n(Cc3ccc(OCCN(C)C)nc3)c2n1,–,inactive
O=C(/C=C/c1ccc(O)c(O)c1)O[C@H]1[C@@H]2C=CO[C@@H](O[C@@H]3O[C@H](CO)[C@@H](O)[C@H](O)[C@H]3O)[C@@H]2[C@@]2(CO)O[C@@H]12,9.92% [at 17.3 µM] (inactive),–
CCCN(CCN1CCN(c2ccccc2OC)CC1)C1CCc2ncsc2C1 (centres undefined),-5.38% (inactive),–
Cc1cc(C(=O)N2Cc3cnn(C)c3Nc3ccccc32)ccc1CNC(=O)N1CCN(Cc2cc(O)cc(O)c2)CC1,–,inactive
COc1cc(/C=C/CO[C@@H]2O[C@H](CO)[C@@H](O)[C@H](O)[C@H]2O)cc(OC)c1O[C@@H]1O[C@H](CO)[C@@H](O)[C@H](O)[C@H]1O,-2.12% [at 17.3 µM] (inactive),–
COC(=O)C1=COC(O[C@@H]2O[C@H](CO)[C@@H](O)[C@H](O)[C@H]2O)[C@@H]2[C@@](C)(O)[C@@H](OC(=O)/C=C/c3ccccc3)C[C@]12O (some centres undefined),0.85% [at 17.3 µM] (inactive),–
CCCC/C=C\CCCCCc1cc(=O)c2ccccc2n1C,–,inactive
